# Source: PubChem
# Only a selection was taken, and hits are over-represented in it overall.
# Autofluor counter – compound fluorescence in toxin protease inhibitor counterscreen. 360,000 compounds, 3.1% hits. compound autofluorescence counterscreen, microsphere flow cytometry; active compounds read high. fluorescence intensity (no concentration beside the values); in the data active = fluorescence intensity above about 16000; inconclusive = no clear call, values can overlap the other calls
# Anthrax LF inh2 – Bacillus anthracis LF protease inhibitors, primary screen, biochemical, multiplex microsphere, MLPCN library; inhibition, % at 10 µM; Lethal factor (Bacillus anthracis), P15917; multiplex microsphere protease cleavage assay; 360,000 compounds, 0.12% hits; also: plate controls were buffer without enzyme for full effect and enzyme alone for no effect
# TcdB GH inh – TcdB glycohydrolase inhibitors, primary screen, biochemical, single point, plate reader | TcdB glycohydrolase enzymatic assay | inhibition, % at 9.99 µM | 350,000 compounds, 0.24% hits | AID 652162, 2013; in the data active = inhibition above about 10%
# BoNT A protease – BoNT/A light chain protease inhibitors, primary screen, biochemical, flow cytometry, MLPCN library; multiplex microsphere protease substrate cleavage; inhibition, % at 10 µM; 360,000 compounds, 0.17% hits; AID 588499, 2011; also: plate controls were buffer without enzyme for full effect and enzyme alone for no effect
# BoNT F protease – BoNT/F light chain protease inhibitors, primary screen, biochemical, flow cytometry, MLPCN library | Multiplex microsphere protease cleavage assay | inhibition, % at 10 µM | AID 588497, 2011 | 360,000 compounds, 0.22% hits | Botulinum neurotoxin type F light chain protease (Clostridium botulinum); in the data active = inhibition above about 35%, passing the limit was not always enough; inconclusive = no clear call, values can overlap the other calls; also: plate controls were buffer without enzyme for full effect and enzyme alone for no effect
# An asterisk follows results filed as active; u = inconclusive; x = not tested or not shown; ! = repeats disagree. Rule as the data show it, unless noted: active = inhibition above about 30%; inconclusive = no clear call, values can overlap the other calls; inactive = below that.
SMILES,Autofluor counter,Anthrax LF inh2,TcdB GH inh,BoNT A protease,BoNT F protease
O=C(C[C@H]1CC[C@@H](NC(=O)NC2CCCCC2)[C@@H](CO)O1)NCc1ccc(Cl)cc1,x,x,-1,x,x
COc1ccc(CCn2c(=N)c(S(=O)(=O)c3ccc(Cl)cc3)cc3c(=O)n4ccccc4nc32)cc1,21901*,-15,-2,-36,-87
CC(C)(C)c1ccc(Cn2nnc3c(=O)[nH]c(C4CCCN(C(=O)Cc5cccs5)C4)nc32)cc1 (stereo unspecified),8052,-3,x,1,0
O=C(C[C@H]1CC[C@H]2[C@@H](COC[C@H](O)CN2CC2CCCCC2)O1)NCC1CC1,x,x,0,x,x
Cc1ccc(S(=O)(=O)N(C)C[C@H]2Oc3ccc(NC(=O)NC4CCCCC4)cc3C(=O)N([C@H](C)CO)C[C@@H]2C)cc1,x,x,1,x,x
C[C@H]1CN([C@@H](C)CO)C(=O)c2cc(-c3ccccc3)cnc2O[C@@H]1CN(C)C(=O)C1CCCCC1,x,x,1,x,x
COc1ccc(N2C3=[N+](CCCC3)CC2(C)O)cc1 (stereo unspecified),16662*,-4,x,-3,-4
CC(C)(C)C(=O)Cn1nnc(-c2ccc(C(F)(F)F)cc2)n1,6036,-7,4,-1,-5
COc1ccccc1OCC(=O)Nc1ccncc1,3929,-8,-1,3,u
C/C=C/c1ccc2c(c1)O[C@H](CN(C)C(=O)CC)[C@@H](C)CN([C@H](C)CO)S2(=O)=O,x,x,-1,x,x
Cc1ccccc1Cn1c(Cc2ccccc2)nc2ccccc21,24142*,0,x,u,-6
CC(=O)N(C)C[C@H]1Oc2cc(C#Cc3ccncc3)ccc2S(=O)(=O)N([C@@H](C)CO)C[C@@H]1C,x,x,1,x,x
C=CCSc1ncc(C#N)c(N)n1,20496*,-2,x,-2,-3
Cc1cc(C(=O)Nc2ccc3c(c2)OCO3)cs1,10759,1,4,0,-12
CCCc1cc(=O)[nH]c(SCc2ccc(Cl)cc2)n1,5803,-8,x,0,-3
Cn1c(CCNC(=O)c2ccco2)nc2cc(NS(=O)(=O)c3ccc(Cl)cc3)ccc21,21550*,-2,x,-6,-6
COC(=O)/C=c1\sc2n(c1=O)C(C)=CC(C)(C)N=2,19740*,-7,x,3,2
O=C(NC1CCCC1)C(c1ccc(F)cc1)N(Cc1ccccc1)C(=O)c1csnn1 (stereo unspecified),3628,-1,0,-2,-11
CCN(CC)c1ccc2cc(-c3nc(-c4cc5ccccc5oc4=O)cs3)c(=O)oc2c1,7684,47*,0,87*,23
O=C(NC(=S)Nc1cnc2ccccc2c1)c1ccccc1,4460,-7,1,1,-8
CCOC(=O)N1CCN(C(=O)CSCC(=O)Nc2nc(-c3ccccc3)cs2)CC1,23127*,-1,x,0,-2
COc1ccccc1-c1cnc2c(c1)C(=O)N([C@@H](C)CO)C[C@H](C)[C@H](CN(C)Cc1ccncc1)O2,x,x,0,x,x
COc1cccc(CNC(=O)C[C@H]2C=C[C@H](NC(=O)C3CCC3)[C@H](CO)O2)c1,x,x,-1,x,x
CC(=O)Nc1ccc(S(=O)(=O)NCCc2ccc(F)cc2)cc1,19405*,-4,x,0,-4
COc1cccc(-c2nc(CS(=O)CC(=O)N3CCC4(CC3)OCCO4)c(C)o2)c1 (stereo unspecified),21075*,1,x,u,-4
SMILES,Autofluor counter,Anthrax LF inh2,TcdB GH inh,BoNT A protease,BoNT F protease
CCc1cc(C(=O)OC)c(NC(=O)CC2NCCNC2=O)s1 (stereo unspecified),21532*,0,x,u,0
C[C@@H]1CN([C@@H](C)CO)C(=O)c2cc(/C=C/c3ccccc3)cnc2O[C@H]1CN(C)C(=O)c1ccc(F)cc1,x,x,4,x,x
COC(=O)[C@H](CCSC)NC(=O)NCCc1ccc(F)cc1,23311*,-2,x,-1,-2
Cc1ccc(S(=O)(=O)N2CCCC2C(=O)O)cc1 (stereo unspecified),u,1,0,0,-7
COc1ccc(S(=O)(=O)N2CCN(C(=O)c3c(C)nn(-c4ccccc4)c3C)CC2)cc1,3441,1,0,0,-5
CC(C)NC(=O)Nc1ccc2c(c1)C(=O)N([C@@H](C)CO)C[C@@H](C)[C@@H](CN(C)C(=O)NC1CCCCC1)OCCCC[C@@H](C)O2,x,x,1,x,x
O=S(=O)(c1cccc(F)c1)N1CCN(Cc2ccc3c(c2)OCO3)CC1,16310*,-4,x,1,4
Cc1cc(=O)oc2cc(OC(C)C(=O)N3CCOCC3)ccc12 (stereo unspecified),23796*,2,x,-1,-2
CC(C)NC(=O)Nc1ccc2c(c1)C(=O)N([C@@H](C)CO)C[C@@H](C)[C@H](CN(C)Cc1ccc(C(F)(F)F)cc1)OCCCC[C@H](C)O2,x,x,-2,x,x
Cc1c(Cl)cccc1NC(=O)CC(C(=O)O)C1CCCO1 (stereo unspecified),22699*,-3,x,1,0
COc1ccc(/C=C/C(=O)c2ccc(Cl)cc2)c(OC)c1,18548*,0,x,4,1
CCOc1ccc(C(=O)c2nc3c(n2O)CCCCC3)cc1,3949,-1,1,0,-21
Cc1nn(CCc2n[nH]c(=S)n2C2CCCCC2)c(C)c1Br,26154*,-3,x,-9,-7
O=C(CSc1nc2ccccc2c(=O)[nH]1)Nc1ccc(S(=O)(=O)N2CCCC2)cc1,16902*,1,x,u,-3
CCOC(=O)c1[nH]c2ccccc2c1NC(=O)c1ccc(S(=O)(=O)N(C)C)cc1,6050,-3,3,0,0
COc1ccc2c3c([nH]c2c1)[C@H](CO)N(S(=O)(=O)c1cn(C)cn1)CC31CCN(CC2CCCC2)CC1,x,x,-11,x,x
Cc1noc(C)c1S(=O)(=O)Nc1ccc2c(c1)C(=O)N([C@@H](C)CO)C[C@H](C)[C@H](CN(C)S(=O)(=O)c1cccs1)O2,x,x,0,x,x
COc1cccc(C(=O)N2C[C@H]3[C@@H](c4ccccc42)[C@@H](CO)N3C(=O)c2ccccc2)c1,x,x,-1,x,x
CCC(=O)N1CCc2cc(S(=O)(=O)NCCC(=O)N3CC=C(c4ccccc4)CC3)ccc21,22498*,-1,x,-2,-4
CCN(Cc1ccncc1)S(=O)(=O)c1ccc(C(C)=O)cc1,22742*,0,x,1,2
O=C(CCC(=O)OCC(F)(F)C(F)F)Nc1ccc(F)cc1F,2481,-2,0,0,2
O=C(NCc1ccc(OC(F)(F)F)cc1)c1cccc2c1C(=O)c1ccc(N3CCCC3)cc1S2(=O)=O,2925,4,2,3,6
COc1ccccc1Oc1coc2cc(OCC(N)=O)ccc2c1=O,3638,19,-8,0,41*
COc1ccc(C(=O)Nc2cccc3cccnc23)cc1OC,23720*,-1,0,0,-4
COC(=O)c1ccccc1NC(=O)c1ccco1,2121,0,x,0,4
Cc1ccc(N2CCN(S(=O)(=O)c3ccc4c(c3)n(C)c(=O)c(=O)n4C)CC2C)cc1 (stereo unspecified),9801,2,x,-2,-6
O=C(/C=C/c1ccc(F)cc1)NCCC1=CCCCC1,23985*,-2,x,-1,-7
Nc1c(-c2ccc(Cl)cc2)cnc2ncnn12,23393*,-1,x,1,0
COC(=O)c1ccc(C(=O)OC)c(NS(C)(=O)=O)c1,23033*,-2,x,1,0
C[C@H](CO)N1C[C@H](C)[C@H](CN(C)S(C)(=O)=O)Oc2cc(C#CCN(C)C)ccc2S1(=O)=O,x,x,1,x,x
